SMILES strings stand for the structures. About 5,300 (4.4%) of roughly 120,000 compounds were called active. A call without a number means that no potency is given here. Another 22% or so got no clear call; they are omitted. This excerpt belongs to a sample that is enriched for actives. Unmarked numbers belong to inactive results. The call rests on the fitted dose curve; in most records, active means well fitted inhibition curve with a large enough effect; inconclusive means small, poorly fitted or top-dose-only effect; inactive means no such curve, though single readings can be large or run the other way.
Potency means the concentration at half of the fitted maximal effect.

This experiment in a line: qHTS Primary assay for Inhibitors of Plasmodium falciparum Dd2 growth in vitro. Further: nearly all actives have a fitted effect of over 65% in size. To be noted: P. falciparum Dd2 growth, SYBR Green, 72 h; series mostly up to 28.9 µM. From the text: Malaria, a parasitic disease spread to humans through the bite of a Plasmodium infected Anopheles mosquito, continues to be a global health burden affecting millions of people, with an estimated 228 million cases and 405,000 deaths in 2018. Concerns about safety and limitations of current antimalarial treatments strongly emphasize the need to develop new therapeutic options. The scarce number of chemotypes and validated drug targets with efficacy against the liver stage, have hindered development of new antimalarials. To address this, a chemoprophylactic drug discovery effort was conducted through a combined phenotypic high-throughput asexual blood stage and liver stage screen, providing a robust foundation to identify liver-stage active lead chemotypes. Compounds were initially screened against Plasmodium falciparum Dd2 strain parasites using a in vitro SYBRGreen-1 based 72 hr proliferation assay to identify novel chemotypes to advance to liver stage assays. NIH/NCATS Early Translation Branch Assay Submitter (PI): Anton Simeonov Ph.D.
Malaria-vivax Assay Protocol: PROTOCOL TABLE (as described by Inglese et al., 2007) SEQUENCE No. (e.g., 1, 2, 3, etc.); […] (e.g., Cells, Incubation, Reagent, etc.); VALUE; DESCRIPTION SEQUENCE, Parameter, Description 1; Reagent; 3 uL complete malaria growth medium, 1536 TC treated Black clear bottom plate 2; Controls; 23 nL positive control artesunate (300 nM final) to column 1; Neutral control DMSO to columns 2-4 3; Compound; 23 nL of compounds in dose response concentration (29 uM to 0.5 nM final) 4; Reagent; 5 uL malaria infected red blood cells (2.5% hematocrit final, 0.3% parasitemia 5; Time; 72 hours at 37C (5% O2, 5% CO2, 90% N2; 95% Rh) 6; Reagent; 2 uL lysis buffer/SYBRGreen-1, 25 sec shake immediately following dispense 7; Time; ~16 hours at 37C (5% O2, 5% CO2, 90% N2; 95% Rh) 8; Detector; EnVision (PerkinElmer) bottom read at 485/14nm excitation and 535/25 nm emission NOTES (numbers refer to sequence above): 1; Complete Malaria Growth Media: 1X RPMI-1640 w/L-glutamine, 5.5g/L Albumax II, 367 uM Hypoxanthine, 25 mM HEPES, 0.25% Sodium Bicarbonate, 35 uM Gentamicin sulfate 2; Controls were added using the Kalypsis Pintool (Wako USA) equipped with 1536 pinhead 3; Compounds were added in a 7-point, titration with a high final concentration of 29 uM by Pintool from seven inter-plate titrations of library plates and two DMSO control plates at the beginning and end (see Yasgar et al., 2008). 4; Red blood cells infected with Plasmodium falciparum Dd2 parasites were used. 6; Lysis buffer: 20 mM Tris-HCl, 10 mM EDTA, 0.16% Saponin, 1.6% Triton-X, 10X SYBR Green. REFERENCE: Inglese J, Shamu CE, Guy RK. 2007. Reporting data from high-throughput screening of small-molecule libraries. Nat Chem Biol. doi:10.1038/nchembio0807-438 Yasgar A, Shinn P, Jadhav A, Auld D, Michael S, Zheng W, Austin CP, Inglese J, Simeonov A. 2008. Compound Management for Quantitative High-Throughput Screening. J Lab Autom 13:79-89. doi:10.1016/j.jala.2007.12.004
In general terms: Quantitative high-throughput screening tests each substance at several concentrations.
Take `CCn1cc(C(=O)N2CCN(c3cc(Cl)ccc3C)CC2)c(=O)c2cc(S(=O)(=O)N3CCCC3)ccc21`: the Potency entry was “inactive”.

`C=CCN1CC2(CCC1=O)CCN(C(=O)[C@H](N)Cc1ccccc1)CC2`: the Potency result is “inactive”.

Turning to `COc1cc2[nH]c(=O)n(Cc3ccc(C(=O)NCc4ccc(C)cc4)cc3)c(=O)c2cc1OC`, the Potency entry was “inactive”.

On to `Cc1cccc(C(=O)N2CC(c3nnc(C(C)C)o3)C3(CCOCC3)C2)c1` (centres undefined), for which the Potency entry is “inactive”.

In the case of `CN(CCc1cn[nH]c1)c1ccc(-c2nc(-c3ccccc3F)no2)cn1`, the Potency entry is “inactive”.

For the compound `O=C1CC(c2ccccc2)N(Cc2cn[nH]c2-c2ccc(F)cc2)CCCCCN1` (centres undefined), the Potency was 8.91 µM (active).

On to `CN(Cc1ccc2c(c1)OCO2)C(=O)C1(C)CCOCC1`, for which the Potency result was “inactive”.

In the case of `CCc1cc(NCCS(=O)(=O)CC)n2nccc2n1`, the Potency result is “inactive”.

In the case of `COc1ccccc1Nc1cc(C(=O)NCCCN(C)C2CCCCC2)c2ccccc2n1`, the Potency was 10 µM (active).

Consider `CC(C)Cc1ccc(CN2CCC3(CC2)Cc2ccccc2CNC3=O)cc1`, for which the Potency was 11.2 µM (active).

`COc1ccccc1C(=O)N1CCC(c2n[nH]c(=O)n2-c2ccc(C)cc2)CC1`: the Potency entry is “inactive”.

With `O=C(Cc1cccs1)NC1CCCN(c2cc(-c3ccccc3)[nH]n2)C1` (centres undefined), the Potency result is “inactive”.

As to `Cc1n[nH]c(C)c1CCC(=O)N[C@@H]1CN(S(C)(=O)=O)C[C@H]1CN(C)C`, the Potency entry is “inactive”.

Turning to `CC(C)(C)CC(=O)Nc1ccc2c(N3CCOCC3)ncnc2c1`, the Potency result was “inactive”.

Turning to `NC(=O)[C@H](CCC(=O)O)NC(=O)[C@@]1(O)C[C@@H](O)[C@H](O)[C@@H](NS(=O)(=O)c2cccc(C(F)(F)F)c2)C1`, the Potency entry was “inactive”.

Consider `CS(=O)(=O)c1cnc(NCCc2cnc[nH]2)nc1C1CCCNC1` (centres undefined), for which the Potency result is “inactive”.

For the compound `Cc1ccccc1CNC(=O)C1CCCN(C(=O)c2ccccc2)CCC(=O)NCC1` (centres undefined), the Potency result was “inactive”.

On to `CN1CCC2(C1)CN(CC1CCOCC1)c1ccc(C(=O)NCCCn3ccnc3)cc12` (centres undefined), for which the Potency result is “inactive”.

On to `COc1ccc(N2CCN(CCCNC(=O)C3(CCO)CC34CCOCC4)CC2)cc1` (centres undefined), for which the Potency entry is “inactive”.

With `Cc1cccc(-c2noc(CCC(=O)N[C@H]3CC[C@H]3NC3CCCC3)n2)c1`, the Potency entry is “inactive”.

As for `O=C1c2cc(N3CCOCC3)nc(-c3cccnc3)c2CN1C1COC1`, the Potency result was “inactive”.

In the case of `c1cncc(CNc2cc(-c3cnc4ccccc4n3)c3cc[nH]c3n2)c1`, the Potency was 3.98 µM (active).

In the case of `CC1=C[C@@H](CNC(C)C)[C@H](C(C)C)C[C@H]1Cc1nnc(-c2ccc(N(C)C)cc2)o1`, the Potency is 3.55 µM (active).

Regarding `COCCc1noc(-c2ccc(NC(C)c3ncccc3C)nc2)n1` (centres undefined), the Potency result was “inactive”.

As to `COCC(=O)Nc1ccc([C@H]2OCC(=O)N[C@@H]2CO)cc1`, the Potency entry was “inactive”.

On to `COc1ccc(-c2nc3c(c(SCC(=O)Nc4ccc(C(=O)O)cc4)n2)Cc2ccccc2O3)cc1`, for which the Potency result is “inactive”.

On to `COc1ccc2[nH]c(=O)c(CCC(=O)NCC(N)=O)cc2c1`, for which the Potency result was “inactive”.

As to `Cc1ccc(CN2CCC(CNC(=O)c3cnn(-c4ccccc4Cl)c3C3CCN(C(=O)OC(C)(C)C)CC3)CC2)cc1`, the Potency is 2.82 µM (active).

`CCC(=O)N1N=C(c2ccc(OC)cc2)CC1c1cn(-c2ccccc2)nc1-c1cccs1` (centres undefined): the Potency is 11.2 µM (active).

As to `CCOc1ccccc1C(=O)N1CCC2(CC1)CN(C(C)=O)CC2COC` (centres undefined), the Potency entry was “inactive”.

Consider `CC1(C)[C@H](Cc2cc(CCO)on2)C[C@@H]1NCC1CC1`, for which the Potency result was “inactive”.

Consider `O=C(c1ccc(C(F)(F)F)cc1)N1CCC([C@@H]2CNC[C@H]2CO)CC1`, for which the Potency entry was “inactive”.

In the case of `CC(NC(=O)c1noc(-c2ccc(F)cc2)n1)c1ccc(F)cc1` (centres undefined), the Potency entry was “inactive”.

As for `O=C(NCc1ccc2c(c1)OCO2)c1noc(-c2ccc(F)cc2)n1`, the Potency result was “inactive”.

Consider `CN1Cc2c(cc(N3CCOCC3)nc2-c2cccc(F)c2)C1=O`, for which the Potency result is “inactive”.

Regarding `Cc1ccc(CN2CCC3OCCN(Cc4ccccc4)C(=O)C3C2)o1` (centres undefined), the Potency result was “inactive”.

As to `CC1=C[C@@H](CNS(C)(=O)=O)[C@H](C(C)C)C[C@H]1Cc1nc2ccccc2[nH]1`, the Potency result is “inactive”.

As to `O=C1CCC(C(=O)NCc2ccc(-c3cnc4c(Oc5ccccc5)nccn34)cc2)N1` (centres undefined), the Potency entry was “inactive”.

For the compound `COCc1nnc(NC(=O)C2c3ccccc3C(=O)N(C3CCCC3)C23CCCC3)s1` (centres undefined), the Potency is 7.94 µM (active).

As to `COc1ccc(N2C(=O)C3(CCCCC3)C2C(=O)NCCc2ccncc2)cc1` (centres undefined), the Potency entry was “inactive”.

Take `CCOC(=O)C1CCN(c2nc3c(S(=O)(=O)c4ccc(CC)cc4)nnn3c3ccc(Cl)cc23)CC1`: the Potency entry was “inactive”.

Take `CCn1c(=O)c2ccnn2c2ccc(C(=O)NC3CCCCC3)cc21`: the Potency result was “inactive”.

As to `Cc1ccc2[nH]nc(C(=O)N3C[C@@H](C(=O)O)[C@H](c4ccc(F)cc4)C3)c2c1`, the Potency result is “inactive”.

Consider `CCn1ncnc1C(C)NC1CCC2(CCNCC2)CC1` (centres undefined), for which the Potency entry was “inactive”.

With `Cc1ccc(-c2cn3c(n2)sc2cc(C(=O)NCc4cccs4)ccc23)c(C)c1`, the Potency was 11.2 µM (active).

On to `CCc1ccc(CNCc2c(C(=O)O)n(Cc3ccc(F)cc3Cl)c3cc(OC)ccc23)cc1`, for which the Potency result is “inactive”.

For `Cc1nc(C(=O)N2CC[C@H](NC(=O)c3snnc3C)C[C@H]2C(=O)N[C@H](CC(C)C)C(N)=O)cs1`, the Potency entry is “inactive”.

Consider `CCOC(=O)c1c(C)[nH]c(C)c1S(=O)(=O)N(C)CC(=O)N1CCN(c2ccccc2)CC1`, for which the Potency result was “inactive”.

Regarding `CCC(C(=O)Nc1ccc2c(c1)CN(Cc1cc(F)cc(F)c1)C(=O)CO2)c1ccccc1` (centres undefined), the Potency is 6.31 µM (active).

For the origin of these results see PubChem BioAssay AID1347417 (National Center for Advancing Translational Sciences (NCATS), 2020).
